Numbering of substitutions follows the chain as printed.

The values below come from PMC9838217, “Structure of SALL4 zinc finger domain reveals link between AT-rich DNA binding and Okihiro syndrome”.

Assay in all cases: HT-SELEX; high values mean tight binding
Holding throughout (conditions): protein: recombinant; vector His6-GST; dsDNA, one strand shown

Test [1] concerns the target T1, SALL4 ZFC4 WT (HT-SELEX) (Mus musculus, UniProt Q8BX22 870-940).
T1 sequence: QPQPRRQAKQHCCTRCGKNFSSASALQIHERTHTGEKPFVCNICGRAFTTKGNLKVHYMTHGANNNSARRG
The essentials: (§1)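 Purified recombinant mouse SALL4 zinc finger cluster 4 (residues 870–940, 1 µg) and library DNA (1.5 µg first cycle, 200 ng later) were incubated for 10 min at room temperature in 100 µl of 10 mM Tris–HCl pH 7.5, 50 mM NaCl, poly(dI-dC) and DTT. After Ni2+ bead capture and up to 6 triplicate cycles of selection, DNA was MiSeq-sequenced and scanned for 6-mers. Binding signal is the fold change in each canonical k-mer's read fraction relative to the initial random library.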

Test [2] concerns the target T2, SALL4 ZFC4 R900W (HT-SELEX) (Mus musculus, UniProt Q8BX22 870-940, R900W).
T2 sequence: T1 sequence with R31W
The essentials:
as §1

The target of test [3] is T3, SALL4 ZFC4 G921D (HT-SELEX) (Mus musculus, UniProt Q8BX22 870-940, G921D).
T3 sequence: T1 sequence with G52D
The essentials: as §1

On to CACATG, for which the binding signal in test [1] came to 0.752 ± 0.0217 fold-change vs cycle 0; in test [2], 0.8671 ± 0.00649 fold-change vs cycle 0; in test [3] it was 0.925 ± 0.0436 fold-change vs cycle 0.
In the case of ATACAT, the binding signal in test [1] worked out at 2.32 ± 0.0956 fold-change vs cycle 0; in test [2] it was 2.02 ± 0.0564 fold-change vs cycle 0; in test [3], 1.83 ± 0.109 fold-change vs cycle 0.
As to ACCAGT, the figures for the binding signal in test [1], in test [2] and in test [3] were 0.8 ± 0.0267 fold-change vs cycle 0, 0.969 ± 0.0358 fold-change vs cycle 0 and 0.994 ± 0.0294 fold-change vs cycle 0, respectively.
Take GGAGCA: the binding signal in test [1] was 0.352 ± 0.0189 fold-change vs cycle 0; in test [2], 0.423 ± 0.00792 fold-change vs cycle 0; in test [3], 0.543 ± 0.05 fold-change vs cycle 0.
CTTCAC: the figures for the binding signal in test [1], in test [2] and in test [3] were 0.856 ± 0.0564 fold-change vs cycle 0, 1.04 ± 0.0731 fold-change vs cycle 0 and 1.03 ± 0.0678 fold-change vs cycle 0, respectively.
On the same counts, the results for AGGCTC are 0.313 ± 0.0334 fold-change vs cycle 0, 0.399 ± 0.014 fold-change vs cycle 0 and 0.546 ± 0.0493 fold-change vs cycle 0.
As for CCTTCA, the binding signal in test [1] is 0.899 ± 0.0192 fold-change vs cycle 0; in test [2] it was 1.05 ± 0.0389 fold-change vs cycle 0; in test [3] it was 1.06 ± 0.0107 fold-change vs cycle 0.
For ATAATC, the binding signal amounted to 2.69 ± 0.205 fold-change vs cycle 0 in test [1], 2.05 ± 0.113 fold-change vs cycle 0 in test [2] and 1.81 ± 0.145 fold-change vs cycle 0 in test [3].
Consider TATAAA, for which the binding signal was 3.97 ± 0.451 fold-change vs cycle 0 in test [1], 2.53 ± 0.209 fold-change vs cycle 0 in test [2] and 2.14 ± 0.302 fold-change vs cycle 0 in test [3].
On the same counts, the results for ATTGGA are 1.3 ± 0.0815 fold-change vs cycle 0, 1.36 ± 0.0818 fold-change vs cycle 0 and 1.33 ± 0.0804 fold-change vs cycle 0.
Consider ACCTTA, for which the binding signal in test [1] turned out to be 1.43 ± 0.0462 fold-change vs cycle 0; in test [2], 1.6 ± 0.0314 fold-change vs cycle 0; in test [3] it was 1.44 ± 0.0668 fold-change vs cycle 0.
Take GGTCTA: the binding signal is 0.681 ± 0.0386 fold-change vs cycle 0 in test [1], 0.794 ± 0.0243 fold-change vs cycle 0 in test [2] and 0.8869 ± 0.005 fold-change vs cycle 0 in test [3].
For the sequence CAGGAA, the results for the binding signal in test [1], in test [2] and in test [3] were 0.785 ± 0.0392 fold-change vs cycle 0, 0.921 ± 0.0224 fold-change vs cycle 0 and 0.918 ± 0.0252 fold-change vs cycle 0, respectively.
On the same counts, the results for CAGTCG are 0.32 ± 0.0306 fold-change vs cycle 0, 0.389 ± 0.0206 fold-change vs cycle 0 and 0.497 ± 0.0334 fold-change vs cycle 0.
Regarding TCAGAA, the binding signal was determined as 1.27 ± 0.0471 fold-change vs cycle 0 in test [1], 1.37 ± 0.0562 fold-change vs cycle 0 in test [2] and 1.28 ± 0.0614 fold-change vs cycle 0 in test [3].
TATCGA: the figures for the binding signal in test [1], in test [2] and in test [3] were 1.23 ± 0.0345 fold-change vs cycle 0, 1.2 ± 0.0508 fold-change vs cycle 0 and 1.22 ± 0.03 fold-change vs cycle 0, respectively.
For the sequence CTGAGA, the binding signal in test [1] came to 0.788 ± 0.03 fold-change vs cycle 0; in test [2] it was 0.922 ± 0.033 fold-change vs cycle 0; in test [3], 0.951 ± 0.0498 fold-change vs cycle 0.
On to AGAATC, for which the binding signal came to 1.3 ± 0.1 fold-change vs cycle 0 in test [1], 1.47 ± 0.0816 fold-change vs cycle 0 in test [2] and 1.41 ± 0.128 fold-change vs cycle 0 in test [3].
Turning to ACTTCT, the binding signal in test [1] came to 1.44 ± 0.0317 fold-change vs cycle 0; in test [2], 1.64 ± 0.0808 fold-change vs cycle 0; in test [3], 1.45 ± 0.0874 fold-change vs cycle 0.
For the sequence CTGCAG, the results for the binding signal in test [1], in test [2] and in test [3] were 0.318 ± 0.0345 fold-change vs cycle 0, 0.373 ± 0.0324 fold-change vs cycle 0 and 0.467 ± 0.0711 fold-change vs cycle 0, respectively.
In the case of ATTGCC, the binding signal in test [1] was determined as 0.502 ± 0.0233 fold-change vs cycle 0; in test [2], 0.566 ± 0.0263 fold-change vs cycle 0; in test [3], 0.699 ± 0.0539 fold-change vs cycle 0.
Turning to ATGTGG, the binding signal in test [1] is 0.714 ± 0.021 fold-change vs cycle 0; in test [2], 0.787 ± 0.0136 fold-change vs cycle 0; in test [3] it was 0.851 ± 0.0464 fold-change vs cycle 0.
Consider CGTGAA, for which the binding signal in test [1] turned out to be 0.669 ± 0.0388 fold-change vs cycle 0; in test [2], 0.776 ± 0.0286 fold-change vs cycle 0; in test [3], 0.834 ± 0.041 fold-change vs cycle 0.
For the sequence TGCAAA, the binding signal in test [1] was determined as 1 ± 0.0674 fold-change vs cycle 0; in test [2], 0.975 ± 0.0411 fold-change vs cycle 0; in test [3], 1.03 ± 0.0183 fold-change vs cycle 0.
Consider CAATAA, for which the figures for the binding signal in test [1], in test [2] and in test [3] were 2.18 ± 0.182 fold-change vs cycle 0, 1.91 ± 0.101 fold-change vs cycle 0 and 1.73 ± 0.173 fold-change vs cycle 0, respectively.
Consider TACCGA, for which the binding signal came to 0.689 ± 0.0125 fold-change vs cycle 0 in test [1], 0.749 ± 0.0345 fold-change vs cycle 0 in test [2] and 0.837 ± 0.0299 fold-change vs cycle 0 in test [3].
The corresponding values for CATGTA are 1.28 ± 0.0897 fold-change vs cycle 0, 1.37 ± 0.0595 fold-change vs cycle 0 and 1.35 ± 0.123 fold-change vs cycle 0.
Take ATGGTA: the results for the binding signal in test [1], in test [2] and in test [3] were 1.45 ± 0.0382 fold-change vs cycle 0, 1.48 ± 0.0495 fold-change vs cycle 0 and 1.4 ± 0.052 fold-change vs cycle 0, respectively.
In the case of CAATGG, the binding signal in test [1] came out at 0.767 ± 0.067 fold-change vs cycle 0; in test [2], 0.849 ± 0.0267 fold-change vs cycle 0; in test [3] it was 0.923 ± 0.0362 fold-change vs cycle 0.
Regarding GGGTGA, the binding signal in test [1] was 0.483 ± 0.00743 fold-change vs cycle 0; in test [2], 0.541 ± 0.0302 fold-change vs cycle 0; in test [3] it was 0.632 ± 0.0295 fold-change vs cycle 0.
